Results reported in PubChem BioAssay (NCATS).
Values without a mark were called inactive. Inconclusive results are not listed. Activity calls are given as the source filed them. Unless noted, calls follow the shape of the dose curve; as a rule, active = well fitted curve in the direction sought with a large enough effect; inconclusive = small, poorly fitted or top-dose-only effect, or another doubt; inactive = no such curve, though single readings can be large; an effect the other way counts as inactive or inconclusive.

Tested on: not listed separately
Assay: Validation screen for small molecules that induce DNA re-replication in SW480 colon adenocarcinoma cells (AID 504364); also: 0% is about no effect
Settings: DNA re-replication phenotype (high-content imaging); series mostly up to 46.1 µM; activity (re-replication induction): at the top concentration
Procedure, shortened: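 Hoechst-stained SW480 nuclei, imaged at 405 nm excitation after 48 hr compound exposure, were counted for elevated DNA content as the re-replication signal.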

Row | Structure (SMILES) | activity (re-replication induction) | outcome
1 | CCC1(c2ccc(N)cc2)CCC(=O)NC1=O (stereo not given) | -7.08% | 
2 | CC(NC(C)(C)C)C(=O)c1cccc(Cl)c1 (stereo not given) | -10.8% | 
3 | O=P1(N(CCCl)CCCl)NCCCO1 (stereo not given) | -11.5% | 
4 | O=c1[nH]oc2c1CCNC2 | 17.9% | 
5 | C[C@]12CCC(=O)C=C1CC[C@@H]1[C@@H]2CC[C@]2(C)C(=O)CC[C@@H]12 | 5.55% | 
6 | O=C(CCCN1CCC2(CC1)C(=O)NCN2c1ccccc1)c1ccc(F)cc1 | -11.3% | 
7 | COc1ccc2c(c1OC)C(=O)O[C@H]2[C@@H]1c2cc3c(cc2CCN1C)OCO3 | -0.75% | 
8 | NCCc1ccc(O)cc1 | -11.6% | 
9 | O=C(O)CCCc1ccc(N(CCCl)CCCl)cc1 | 2.94% | 
10 | C=C(C)[C@H]1CN[C@H](C(=O)O)[C@H]1CC(=O)O | -0.853% | 
11 | CC(C)c1cccc(C(C)C)c1O | -11.6% | 
12 | CN1C(=O)CCS(=O)(=O)C1c1ccc(Cl)cc1 (stereo not given) | 1.54% | 
13 | CC(C)(C)NCC(O)c1ccccc1Cl (stereo not given) | -1.24% | 
14 | CC(C)N(CCC(C(N)=O)(c1ccccc1)c1ccccn1)C(C)C (stereo not given) |  | inactive
15 | CCCCC/C=C\C/C=C\C/C=C\C/C=C\CCCC(=O)NCC(=O)O | -10.9% | 

Biological target: Peptidyl-prolyl cis-trans isomerase NIMA-interacting 1 (Homo sapiens) (UniProt Q13526)
Sequence (Q13526 whole entry, looked up): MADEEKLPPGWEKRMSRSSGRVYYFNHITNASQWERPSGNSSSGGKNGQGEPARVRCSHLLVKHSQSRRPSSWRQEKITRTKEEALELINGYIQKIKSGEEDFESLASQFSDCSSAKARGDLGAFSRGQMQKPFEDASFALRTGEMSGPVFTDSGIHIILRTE
Assay: qHTS Validation Assay to Find Inhibitors of Pin1 (AID 504536; active = well fitted inhibition curve with a large enough effect in the polarisation, with a control signal flat, not every such curve was filed as active; the % refers to the polarisation;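 also: 0% = full Pin1 enzyme wells and -100% = no-enzyme wells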)
Settings: Pin1 fluorescence polarization peptide binding assay; series mostly up to 57.5 µM; activity, negative = inhibition: at the top concentration
Procedure, shortened: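 Fluorescence polarization competition: compounds (titration) displace HiFluor-488-labeled Pin1-1b peptide from Pin1 (0.3 uM final) in pH 7.5 HEPES buffer with DTT, 10 min at room temperature; %Activity normalized to no-enzyme wells, curves fitted.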

Row | Structure (SMILES) | activity, negative = inhibition
16 | CC(NC(C)(C)C)C(=O)c1cccc(Cl)c1 (stereo not given) | -34.3%
17 | O=P1(N(CCCl)CCCl)NCCCO1 (stereo not given) | 5.82%
18 | O=c1[nH]oc2c1CCNC2 | -2.11%
19 | Cc1ncsc1CCCl | 1.19%
20 | O=C(CCCN1CCC2(CC1)C(=O)NCN2c1ccccc1)c1ccc(F)cc1 | -3.49%
21 | COc1ccc2c(c1OC)C(=O)O[C@H]2[C@@H]1c2cc3c(cc2CCN1C)OCO3 | 6.09%
22 | NCCc1ccc(O)cc1 | -1.5%
23 | O=C(O)CCCc1ccc(N(CCCl)CCCl)cc1 | 6.1%
24 | C=C(C)[C@H]1CN[C@H](C(=O)O)[C@H]1CC(=O)O | 4.93%
25 | CC(C)c1cccc(C(C)C)c1O | 1.33%
26 | CN1C(=O)CCS(=O)(=O)C1c1ccc(Cl)cc1 (stereo not given) | -22.1%
27 | CC(C)(C)NCC(O)c1ccccc1Cl (stereo not given) | -8.84%
28 | CC(C)N(CCC(C(N)=O)(c1ccccc1)c1ccccn1)C(C)C (stereo not given) | 20.9%

Biological target: phosphoglycerate mutase (Leishmania major) (UniProt Q4Q090)
Sequence (Q4Q090 1-553): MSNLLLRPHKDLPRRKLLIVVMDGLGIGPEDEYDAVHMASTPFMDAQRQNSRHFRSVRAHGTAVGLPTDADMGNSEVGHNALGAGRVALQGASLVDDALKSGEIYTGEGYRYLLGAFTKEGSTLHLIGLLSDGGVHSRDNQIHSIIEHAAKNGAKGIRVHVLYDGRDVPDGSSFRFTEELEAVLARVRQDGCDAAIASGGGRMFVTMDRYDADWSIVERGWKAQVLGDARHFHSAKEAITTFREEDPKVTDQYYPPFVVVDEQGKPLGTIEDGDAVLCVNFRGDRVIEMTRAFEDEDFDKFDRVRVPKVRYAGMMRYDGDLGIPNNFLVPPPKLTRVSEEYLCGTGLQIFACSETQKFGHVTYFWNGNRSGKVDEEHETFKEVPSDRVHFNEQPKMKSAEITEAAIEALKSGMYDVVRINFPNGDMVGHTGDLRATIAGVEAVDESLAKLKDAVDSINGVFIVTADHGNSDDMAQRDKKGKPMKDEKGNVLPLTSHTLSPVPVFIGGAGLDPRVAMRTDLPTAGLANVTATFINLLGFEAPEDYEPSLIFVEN
Assay: qHTS Validation Assay to Find Inhibitors of Phosphoglycerate Mutase (AID 504548); also: % is scaled to controls: 0 for no effect and ±100 for the full control effect
Settings: biochemical enzyme activity; series mostly up to 57.5 µM; activity change, negative = inhibition: at the top concentration
Procedure, shortened: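 Lm PGAM at 1.25 nM final with substrate in 100 mM TEA pH 7.6, 5 mM MgCl2, 0.01% Tween-20; 45 min at room temperature. Kinase-GloPlus added, 10 min, end-point luminescence read.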

Row | Structure (SMILES) | activity change, negative = inhibition | outcome
29 | CCC1(c2ccc(N)cc2)CCC(=O)NC1=O (stereo not given) | -1.41% | 
30 | CC(NC(C)(C)C)C(=O)c1cccc(Cl)c1 (stereo not given) | -3.85% | 
31 | O=P1(N(CCCl)CCCl)NCCCO1 (stereo not given) | 10.8% | 
32 | O=c1[nH]oc2c1CCNC2 | 0.817% | 
33 | Cc1ncsc1CCCl | -0.0318% | 
34 | O=C(CCCN1CCC2(CC1)C(=O)NCN2c1ccccc1)c1ccc(F)cc1 | -3.91% | 
35 | COc1ccc2c(c1OC)C(=O)O[C@H]2[C@@H]1c2cc3c(cc2CCN1C)OCO3 | -1.42% | 
36 | NCCc1ccc(O)cc1 | -1.28% | 
37 | O=C(O)CCCc1ccc(N(CCCl)CCCl)cc1 | -7.6% | 
38 | C=C(C)[C@H]1CN[C@H](C(=O)O)[C@H]1CC(=O)O | -4.86% | 
39 | CC(C)c1cccc(C(C)C)c1O | -3.5% | 
40 | CN1C(=O)CCS(=O)(=O)C1c1ccc(Cl)cc1 (stereo not given) | -1.39% | 
41 | CC(C)(C)NCC(O)c1ccccc1Cl (stereo not given) | -2.57% | 
42 | CC(C)N(CCC(C(N)=O)(c1ccccc1)c1ccccn1)C(C)C (stereo not given) |  | inactive
43 | CCCCC/C=C\C/C=C\C/C=C\C/C=C\CCCC(=O)NCC(=O)O | 18.6% | 

Tested on: not listed separately
Assay: Inducers of the Endoplasmic Reticulum Stress Response (ERSR) in human glioma: Validation (AID 504836); also: 0% is about no effect
Settings: human glioma cells, ER stress response reporter; series mostly up to 38.3 µM; activation: at the top concentration
Procedure, shortened: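 ERSR induction read as luciferase luminescence (Bright-Glo, 10 min at room temperature) in stably transfected human U87-MG glioma cells exposed to compounds for 16 h, using GRP78 as sensor.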

Row | Structure (SMILES) | activation | outcome
44 | Cn1c(=O)c2[nH]cnc2n(C)c1=O | -0.235% | 
45 | C[C@](N)(Cc1ccc(O)cc1)C(=O)O | 0.788% | 
46 | CCC1(c2ccc(N)cc2)CCC(=O)NC1=O (stereo not given) | -0.661% | 
47 | NC(Cc1ccc(Cl)cc1)C(=O)O (stereo not given) | -3.39% | 
48 | CN=C(NC#N)NCCSCc1nc[nH]c1C | -3.47% | 
49 | CC(NC(C)(C)C)C(=O)c1cccc(Cl)c1 (stereo not given) | -0.814% | 
50 | CC1COc2c(N3CCN(C)CC3)c(F)cc3c(=O)c(C(=O)O)cn1c23 (stereo not given) | -2.91% | 
51 | O=P1(N(CCCl)CCCl)NCCCO1 (stereo not given) | -3.45% | 
52 | O=c1[nH]oc2c1CCNC2 | 1.52% | 
53 | Cc1ncsc1CCCl | -1.25% | 
54 | CCN1CCC[C@H]1CNC(=O)c1c(O)c(Cl)cc(Cl)c1OC | -0.76% | 
55 | CN(C)CCOC(=O)COc1ccc(Cl)cc1 | 0.5% | 
56 | CCCCCN(C)CCC(O)(P(=O)(O)O)P(=O)(O)O | -4.53% | 
57 | CC(C)NNC(=O)c1ccncc1 | -2.53% | 
58 | COc1ccc2c(c1OC)C(=O)O[C@H]2[C@@H]1c2cc3c(cc2CCN1C)OCO3 | -1.89% | 
59 | Cc1scc2c1N(C(=O)CN1CCN(C)CC1)c1ccccc1NC2=O | -0.791% | 
60 | O=c1c(-c2ccc(O)cc2)coc2cc(O)cc(O)c12 | -10.6% | 
61 | C1COC(NC(C2CC2)C2CC2)=N1 | -5.11% | 
62 | OCCN1CCN(CC/C=C2/c3ccccc3Sc3ccc(C(F)(F)F)cc32)CC1 | -4.59% | 

Row | Structure (SMILES) | activation | outcome
63 | NCCc1ccc(O)cc1 | -1.36% | 
64 | O=C(O)CCCc1ccc(N(CCCl)CCCl)cc1 | -4.47% | 
65 | COc1ccc2[nH]cc(CCNC(C)=O)c2c1 | -3.55% | 
66 | CNCCC=C1c2ccccc2CCc2ccccc21 | -7.33% | 
67 | C=C(C)[C@H]1CN[C@H](C(=O)O)[C@H]1CC(=O)O | 0.701% | 
68 | O=C(O)CCCCCCCC(=O)O | -4.23% | 
69 | CC(C)c1cccc(C(C)C)c1O | -2.12% | 
70 | CN1C(=O)CCS(=O)(=O)C1c1ccc(Cl)cc1 (stereo not given) | -5.12% | 
71 | CCN(CC)CCOC(=O)c1ccc(N)cc1 | 1.92% | 
72 | CN1C(C(=O)Nc2ccccn2)=C(O)c2ccccc2S1(=O)=O | -0.518% | 
73 | NC(=O)N1c2ccccc2C=Cc2ccccc21 | -4.4% | 
74 | Nc1ncnc2c1ncn2[C@@H]1O[C@H](CO)[C@@H](O)[C@H]1O | -1.57% | 
75 | CC(N=C(NC#N)Nc1ccncc1)C(C)(C)C (stereo not given) | -4.53% | 
76 | CCN(Cc1ccncc1)C(=O)C(CO)c1ccccc1 (stereo not given) | 5.03% | 
77 | CC(C)(C)NCC(O)c1ccccc1Cl (stereo not given) | 1.48% | 
78 | CC(C)N(CCC(C(N)=O)(c1ccccc1)c1ccccn1)C(C)C (stereo not given) |  | inactive
79 | CCCCC/C=C\C/C=C\C/C=C\C/C=C\CCCC(=O)NCC(=O)O | -3.42% | 
80 | c1ccc2c(c1)CCCC2C1=NCCN1 (stereo not given) | -2.31% | 
